Test results: PubChem BioAssay AID1159580 (chemical genetic matrix, 2015)
In all, about 5,500 compounds went through this assay and about 2,000 (36%) were called active. About 18% were inconclusive and are not listed. Cut-off read from the data, not from the text of the source: active = normalized growth mostly below about 0.91 (no sharp cut-off); inconclusive = no clear call, values can overlap the other calls; inactive = mostly above about 0.92. Some of the results follow.

Experiment: chemical genetic growth profiling, strain panel (AID 1159580);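 note: tested at 20 µM; growth read once vehicle control cultures reached saturation at 30 °C; 1 = growth at the plate median or of vehicle wells; lower values mean less growth of the strain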
Conditions: growth OD

Measured: normalized growth

CC(C)c1ccc2c(c1)CCC1[C@](C)(CN)CCC[C@]21C (stereo partly specified)
active: S. cerevisiae deletion strains, locus YKL009W, strain mrt4, stronger effect = lower value 0.868 | S. cerevisiae deletion strains, locus YKL190W, strain CNB1, stronger effect = lower value 0.211 | S. cerevisiae deletion strains, locus YKR001C, strain vps1, stronger effect = lower value 0.0635 | S. cerevisiae deletion strains, locus YLR058C, strain SHM2, stronger effect = lower value 0.17 | S. cerevisiae deletion strains, locus YLR102C, strain apc9, stronger effect = lower value 0.922 | S. cerevisiae deletion strains, locus YLR268W, strain sec22, stronger effect = lower value 0.092 | S. cerevisiae deletion strains, locus YLR330W, strain CHS5, stronger effect = lower value 0.262 | S. cerevisiae deletion strains, locus YLR342W, strain FKS1 (second series), stronger effect = lower value 0.269 | S. cerevisiae deletion strains, locus YLR342W, strain FKS1, stronger effect = lower value 0.836 | S. cerevisiae deletion strains, locus YLR370C, strain arc18, stronger effect = lower value 0.865 | S. cerevisiae deletion strains, locus YLR371W, strain rom2, stronger effect = lower value 0.286 | S. cerevisiae deletion strains, locus YLR418C, strain cdc73, stronger effect = lower value 0.11 | S. cerevisiae deletion strains, locus YML016C, strain PPZ1, stronger effect = lower value 0.513 | S. cerevisiae deletion strains, locus YML032C, strain rad52, stronger effect = lower value 0.32 | S. cerevisiae deletion strains, locus YML124C, strain tub3, stronger effect = lower value 0.198 | S. cerevisiae deletion strains, locus YMR078C, strain ctf18, stronger effect = lower value 0.654 | S. cerevisiae deletion strains, locus YMR223W, strain ubp8, stronger effect = lower value 0.177 | S. cerevisiae deletion strains, locus YMR263W, strain SAP30, stronger effect = lower value 0.642 | S. cerevisiae deletion strains, locus YMR307W, strain GAS1, stronger effect = lower value 0.16 | S. cerevisiae deletion strains, locus YNL067W, strain RPL9B, stronger effect = lower value 0.62 | S. cerevisiae deletion strains, locus YNL071W, strain lat1, stronger effect = lower value 0.737 | S. cerevisiae deletion strains, locus YNL128W, strain TEP1, stronger effect = lower value 0.279 | S. cerevisiae deletion strains, locus YNL153C, strain GIM3, stronger effect = lower value 0.262 | S. cerevisiae deletion strains, locus YNL233W, strain BNI4, stronger effect = lower value 0.414 | S. cerevisiae deletion strains, locus YNL298W, strain CLA4, stronger effect = lower value 0.839 | S. cerevisiae deletion strains, locus YNL307C, strain MCK1, stronger effect = lower value 0.132 | S. cerevisiae deletion strains, locus YNL322C, strain KRE1, stronger effect = lower value 0.599 | S. cerevisiae deletion strains, locus YNR052C, strain pop2, stronger effect = lower value 0.0663 | S. cerevisiae deletion strains, locus YOL006C, strain TOP1, stronger effect = lower value 0.139 | S. cerevisiae deletion strains, locus YOL147C, strain pex11, stronger effect = lower value 0.0811 | S. cerevisiae deletion strains, locus YOR061W, strain CKA2, stronger effect = lower value 0.417 | S. cerevisiae deletion strains, locus YOR069W, strain VPS5, stronger effect = lower value 0.847 | S. cerevisiae deletion strains, locus YOR136W, strain idh2, stronger effect = lower value 0.257 | S. cerevisiae deletion strains, locus YOR144C, strain elg1, stronger effect = lower value 0.372 | S. cerevisiae deletion strains, locus YOR184W, strain ser1, stronger effect = lower value 0.124 | S. cerevisiae deletion strains, locus YOR270C, strain vph1, stronger effect = lower value 0.577 | S. cerevisiae deletion strains, locus YOR290C, strain snf2, stronger effect = lower value 0.85 | S. cerevisiae deletion strains, locus YOR316C, strain cot1, stronger effect = lower value 0.837 | S. cerevisiae deletion strains, locus YPL055C, strain LGE1, stronger effect = lower value 0.404 | S. cerevisiae deletion strains, locus YPL241C, strain CIN2, stronger effect = lower value 0.865 | S. cerevisiae deletion strains, locus YPR119W, strain clb2, stronger effect = lower value 0.923 | S. cerevisiae deletion strains, locus YPR163C, strain tif3, stronger effect = lower value 0.072 | S. cerevisiae deletion strains, locus YPR167C, strain met16, stronger effect = lower value 0.731 | S. cerevisiae deletion strains, strain wtn01, stronger effect = lower value 0.146 | S. cerevisiae strains, strain wild type, stronger effect = lower value 0.255
inactive: S. cerevisiae deletion strains, locus YKL068W, stronger effect = lower value 0.982 | S. cerevisiae deletion strains, locus YKL085W, strain MDH1 (second series), stronger effect = lower value 0.978 | S. cerevisiae deletion strains, locus YKL085W, strain MDH1, stronger effect = lower value 0.978 | S. cerevisiae deletion strains, locus YKL160W, strain elf1, stronger effect = lower value 0.952 | S. cerevisiae deletion strains, locus YKR026C, strain gcn3, stronger effect = lower value 1.02 | S. cerevisiae deletion strains, locus YKR091W, strain srl3, stronger effect = lower value 1.01 | S. cerevisiae deletion strains, locus YLL001W, strain dnm1, stronger effect = lower value 0.963 | S. cerevisiae deletion strains, locus YLL026W, stronger effect = lower value 1.01 | S. cerevisiae deletion strains, locus YLL041C, strain sdh2, stronger effect = lower value 1.02 | S. cerevisiae deletion strains, locus YLR027C, strain aat2, stronger effect = lower value 0.978 | S. cerevisiae deletion strains, locus YLR039C, strain RIC1, stronger effect = lower value 1.28 | S. cerevisiae deletion strains, locus YLR113W, strain HOG1, stronger effect = lower value 0.999 | S. cerevisiae deletion strains, locus YLR221C, strain rsa3, stronger effect = lower value 0.953 | S. cerevisiae deletion strains, locus YLR258W, strain gsy2, stronger effect = lower value 0.948 | S. cerevisiae deletion strains, locus YLR262C, strain YPT6 (second series), stronger effect = lower value 0.959 | S. cerevisiae deletion strains, locus YLR262C, strain YPT6, stronger effect = lower value 1.1 | S. cerevisiae deletion strains, locus YLR320W, strain mms22, stronger effect = lower value 0.899 | S. cerevisiae deletion strains, locus YLR357W, strain rsc2, stronger effect = lower value 0.976 | S. cerevisiae deletion strains, locus YLR384C, strain iki3, stronger effect = lower value 0.999 | S. cerevisiae deletion strains, locus YML120C, strain ndi1, stronger effect = lower value 0.92 | S. cerevisiae deletion strains, locus YMR058W, strain fet3, stronger effect = lower value 0.932 | S. cerevisiae deletion strains, locus YMR125W, strain sto1, stronger effect = lower value 0.93 | S. cerevisiae deletion strains, locus YMR129W, stronger effect = lower value 1.01 | S. cerevisiae deletion strains, locus YMR205C, strain PFK2, stronger effect = lower value 0.933 | S. cerevisiae deletion strains, locus YMR231W, strain pep5, stronger effect = lower value 1.03 | S. cerevisiae deletion strains, locus YNL183C, strain NPR1, stronger effect = lower value 0.951 | S. cerevisiae deletion strains, locus YNL209W, strain ssb2, stronger effect = lower value 0.975 | S. cerevisiae deletion strains, locus YNL248C, strain rpa49, stronger effect = lower value 1.01 | S. cerevisiae deletion strains, locus YNL250W, strain rad50, stronger effect = lower value 0.936 | S. cerevisiae deletion strains, locus YNL271C, strain bni1, stronger effect = lower value 0.979 | S. cerevisiae deletion strains, locus YNL322C, strain KRE1 (second series), stronger effect = lower value 1.01 | S. cerevisiae deletion strains, locus YNR049C, strain mso1, stronger effect = lower value 1.03 | S. cerevisiae deletion strains, locus YOL012C, strain htz1 0.217 | S. cerevisiae deletion strains, locus YOR001W, strain rrp6, stronger effect = lower value 1.02 | S. cerevisiae deletion strains, locus YOR070C, strain gyp1, stronger effect = lower value 0.978 | S. cerevisiae deletion strains, locus YOR080W, strain dia2, stronger effect = lower value 0.995 | S. cerevisiae deletion strains, locus YOR083W, strain WHI5, stronger effect = lower value 0.904 | S. cerevisiae deletion strains, locus YOR106W, strain vam3, stronger effect = lower value 0.92 | S. cerevisiae deletion strains, locus YOR231W, strain MKK1, stronger effect = lower value 0.963 | S. cerevisiae deletion strains, locus YOR265W, strain rbl2, stronger effect = lower value 0.999 | S. cerevisiae deletion strains, locus YPL051W, strain arl3, stronger effect = lower value 0.988 | S. cerevisiae deletion strains, locus YPL078C, strain atp4, stronger effect = lower value 0.896 | S. cerevisiae deletion strains, locus YPL106C, strain sse1, stronger effect = lower value 0.939 | S. cerevisiae deletion strains, locus YPL240C, strain hsp82, stronger effect = lower value 0.988 | S. cerevisiae deletion strains, locus YPL256C, strain CLN2, stronger effect = lower value 0.979 | S. cerevisiae deletion strains, locus YPR141C, strain kar3, stronger effect = lower value 0.92
